# Compound activity: PubChem BioAssay, National Center for Advancing Translational Sciences (NCATS)
# ClpP mod: qHTS Assay for Activators of ClpP. Potency, µM (series often up to 57.5 µM). purified B. subtilis ClpP, FRET peptide cleavage, 20 min. AID 651965, 2013. hit rate 1.9% among 340,000. ATP-dependent Clp protease proteolytic subunit (Bacillus subtilis (strain 168)), P80244; active means well fitted falling curve with a large enough effect; inconclusive means small, poorly fitted or top-dose-only effect; inactive means no such curve, though single readings can be large or run the other way; further: the source files actives as falling curves though it sought activators and does not explain the sign; nearly all actives have a fitted effect of over 65% in size
#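 ClpP 10 microg/mL final, pH 8 Tris/KCl buffer with BSA, glycerol, Tween-20; compound pinned in; FRET-FV substrate; RT 20 min; Ex320/Em430; ΔFRET vs ADEP 5.8 microM, DMSO, no enzyme.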
# Menin-MLL TR inh: qHTS Assay for Inhibitors Targeting the Menin-MLL Interaction in MLL Related Leukemias: Competition With Texas Red Labeled MLL-derived Mutant Peptide; Menin + Texas Red MLL mutant peptide, fluorescence polarization; hit rate 0.23% among 270,000; Potency, µM (highest dose often 61.6 µM), usual class: inhibitors; active means well fitted inhibition curve with a large enough effect in the polarisation, with a control signal flat, not every such curve was filed as active; inconclusive means small, poorly fitted or top-dose-only effect, or effect the other way, or a change in a side signal; inactive means no such curve, though single readings can be large or run the other way; the % refers to the polarisation
# p53 reactivation: qHTS assay for re-activators of p53 using a Luc reporter; H1299 p53-A138V BP100-luciferase reporter, luminescence, 24 h; Potency, µM (series often up to 92.2 µM), most hits filed as activators; hit rate 0.063% among 320,000; active means well fitted activation curve with a large enough effect; inconclusive means small, poorly fitted or top-dose-only effect; inactive means no such curve, though single readings can be large or run the other way; further: nearly all actives have a fitted effect of over 45% in size
#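 H1299 (p53-null), stable ts p53-A138V + BP100-Luc; 1000 cells/well, Opti-MEM/10% FBS; cpd 4 pt, 1:5; 24 h, 37 deg C, 5% CO2; detection reagent 10 min RT; luminescence.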
# Menin-MLL FL inh: qHTS Assay for Inhibitors Targeting the Menin-MLL Interaction in MLL Related Leukemias: Competition With Fluorescein Labeled MLL-derived Peptide; Fluorescence polarization, fluorescein-MLL peptide displacement from menin; FP activity change, % at 61.4 µM; 290,000 tested, under 10 active; active means well fitted curve in the direction sought with a large enough effect in the polarisation, not every such curve was filed as active; inconclusive means small, poorly fitted or top-dose-only effect, or effect the other way, or a change in a side signal; inactive means no such curve, though single readings can be large or run the other way; the % refers to the polarisation
# MLL CXXC-DNA inh: qHTS Fluorescence Polarization Assay for Inhibitors of MLL CXXC domain - DNA interaction. hit rate 0.037% among 290,000. MLL-CXXC / FITC-HOXA9 DNA fluorescence polarization. Histone-lysine N-methyltransferase 2A (Homo sapiens), Q03164. Potency, µM (doses to about 115 µM), most hits filed as inhibitors; active means well fitted inhibition curve with a large enough effect in the polarisation, with a control signal flat, not every such curve was filed as active; inconclusive means small, poorly fitted or top-dose-only effect, or effect the other way, or a change in a side signal; inactive means no such curve, though single readings can be large or run the other way; the % refers to the polarisation
#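 Steps: dispense CXXC domain solution (7 uM) → pin compounds or unlabeled HOX-A9 DNA control → 5 min ambient → add FLSN-HOX-A9 solution (50 nM) → spin → 30 min ambient → fluorescence polarization. Tris pH 7.5/NaCl/DTT/BSA buffer.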
# Numbers stand for hits; - = inactive; ? = inconclusive; . = no result shown; [ ] = dose if it differs, or a comment. Only a selection was taken, and hits are over-represented in it overall.
SMILES,ClpP mod,Menin-MLL TR inh,p53 reactivation,Menin-MLL FL inh,MLL CXXC-DNA inh
O=C(Nc1nc2ccccc2[nH]1)Nc1ccccc1F,.,?,11µM,-,-
COc1ccc(-n2ncc3c(NCC(C)C)ncnc32)cc1,32µM,-,?,-,-
Brc1ccc(-c2nnc(-c3cccc(Br)c3)o2)cc1,-,?,-,-,-
CCN1CCN(CCCNC(=O)Cn2c(-c3cccs3)cc3ccccc32)CC1,10µM,.,.,.,.
C=CCOC(=O)COc1ccc2c(C)c(C)c(=O)oc2c1,13µM,-,-,-,-
O=C(Nc1nc2ccccc2s1)c1ccccc1[N+](=O)[O-],-,-,28µM,-,-
O=C(NCc1nnnn1-c1cccc(F)c1)c1ccc(S(=O)(=O)N2CCOCC2)cc1,-,.,-,.,.
CN(C)c1ccc2ccc3cccc4ccc1c2c34,-,.,.,.,.
NC(=O)CSC1=Nc2ccccc2C2=NC(c3ccccc3)C(=O)N12 (stereo not given),.,-,-,-,-
CCN1C(=NCc2cccc(Cl)c2)N[C@@H](c2cccc(C(F)(F)F)c2)C(C(=O)OC)=C1C,-,.,.,.,.
Cc1nn(S(=O)(=O)c2ccc(F)cc2)c(C)c1S(=O)(=O)N1CCCCCC1,-,.,.,.,.
CCN(CC)CCNC(=O)c1cc2c(-c3ccc(Cl)cc3)nn(C)c2s1,-,-,-,-,-
N/C(=N/OCc1cccc([N+](=O)[O-])c1)c1nonc1N,11µM,-,-,-,-
O=c1c(-c2ccc(Cl)cc2)coc2c(CN3CCOCC3)c(O)ccc12,28µM,-,-,-,-
CC(=O)c1sc(NC(=O)c2cc(-c3ccccc3)nn2-c2ccccc2)nc1C,.,-,-,-,-
Cc1ccc(-c2nnc(-c3ccc(Br)cc3)o2)o1,31.6µM,-,?,-,-
O=c1[nH]c(CN2CCCCC2)nc2c1C1(CCCCC1)Cc1ccccc1-2,-,-,-,-,-
CCCn1c(/C=C/c2ccco2)nc2ccccc21,-,-,?,?,-
Cc1cc2c(s1)c1cnn(CC(=O)N3CCOCC3)c(=O)c1n2C,-,.,.,.,.
CCn1cc(C(=O)N2CCN(c3ccccc3F)CC2)c(=O)c2cc(S(=O)(=O)N(C)C3CCCCC3)ccc21,-,.,.,.,.
O=S(=O)(NCc1ccc2c(c1)OCO2)c1cccc(S(=O)(=O)N2CCOCC2)c1,-,-,-,-,-
CCN(c1ccccc1)c1nc(N)nc(C#N)n1,-,.,.,.,.
CC/C(=C\c1ccc(C(=O)OC)cc1)c1cc(OC)cc2oc3ccccc3c12,-,.,.,.,.
O=C(CSc1ccccc1)NC(=O)NCc1ccccc1,-,.,-,-,-
O=C(c1ccc(F)cc1)N1CCCCC(Sc2nnnn2-c2ccccc2)C1=O (stereo not given),28µM,.,-,-,-
SMILES,ClpP mod,Menin-MLL TR inh,p53 reactivation,Menin-MLL FL inh,MLL CXXC-DNA inh
Cn1ccnc1Sc1ccc(C(N)=O)cc1[N+](=O)[O-],32µM,-,-,-,-
Cc1ccccc1Oc1ncnc2oc(-c3ccccc3)cc12,31.6µM,-,-,-,-
COc1ccc2nc(-c3ccccc3)cc(C(=O)OCC(=O)NC3CC3)c2c1,10µM,.,-,.,.
CCn1c(SCC(=O)Nc2cc(C)on2)nnc1-c1cccnc1,-,-,-,-,-
CCN(C(=O)COC(=O)c1oc2ccc(OC)cc2c1C)C1CCS(=O)(=O)C1 (stereo not given),8.9µM,.,-,.,.
Clc1ccc(Oc2ncnc3oc(-c4ccccc4)cc23)cc1,-,10µM,-,-,-
Cc1ccc(Cn2c(SCc3ccc(C(=O)O)cc3)nc3cccnc32)cc1,28µM,.,.,.,.
CCCCCSc1nnc2c(n1)OC(c1ccc(C)s1)N(C(C)=O)c1ccccc1-2 (stereo not given),-,.,.,.,.
O=C1CCCc2cc(S(=O)(=O)N3CCCC(C(=O)Nc4ccc(F)c(Cl)c4)C3)ccc2N1 (stereo not given),-,.,.,.,.
O=C(Nc1ccc2c(c1)OCCO2)c1c(Cl)cccc1Cl,-,.,.,.,.
COc1ccc(Cl)cc1-n1c(C)cc(C(=O)O)c1C,-,-,-,-,-
COc1ccc(C(=O)Oc2ccc(/C=N/NC(=O)c3ccccc3OC)cc2[N+](=O)[O-])cc1,28µM,-,-,-,-
CCNC(=O)CSc1nc2cc(S(=O)(=O)Nc3ccc(OC)cc3)ccc2o1,-,.,-,.,-
COc1ccccc1CC(=O)Nc1ccc2nc(N3CCC(C)CC3)cc(C)c2c1,-,.,.,.,.
CC#CCN1c2ccccc2[C@]23C[C@@H](C(=O)OC)N(S(=O)(=O)c4ccc(C)cc4)C2=NC(C(=O)OC)=C(C(=O)OC)[C@H]13,.,-[11.7 µM],.,-[11.7 µM],.
Clc1cccc(Cl)c1CO/N=C/c1c(-c2ccccc2)nc2n1CCS2,25.1µM,.,-,-,-
O=C(O)C1CCCCC1C(=O)Nc1ccccc1Nc1ccccc1 (stereo not given),25.1µM,-,-,-,-
O=C(Cc1ccccc1Nc1c(Cl)cccc1Cl)OCO/N=[N+](\[O-])N1CCCC1,.,-,.,-,.
Clc1nc(Nc2ccccc2)nc(Nc2ccccc2)n1,32µM,?,?,-,-
N#Cc1c(N)oc(-c2ccco2)c1-c1ccco1,25µM,-,-,?,-
COc1nc(-c2ccccc2)ccc1-c1noc(COc2ccccc2)n1,10µM,-,.,-,-
CCCN(CCC)CCCNC(=O)c1cn(CCOC)c(=O)c2c1c1ccccc1n2C,14µM,-,-,-,-
COC(=O)c1sc2ccccc2c1-n1cccc1C(=O)C(=O)Nc1ccc(Cl)cc1,14µM,?,-,-,-
CCOc1ccc(C(N)=O)cc1OC,28.2µM,-,-,-,-
COc1ccc(CC(=O)N2CCN(c3ccccn3)CC2)cc1OC,22µM,-,-,-,-
Cc1ccc(-c2cccc(NC(=O)C3C(C(=O)O)[C@@H]4C=C[C@H]3C4)c2)o1 (stereo not given in full),-,-,-,-,-
Cc1ccc(Cl)cc1N(C)C(=O)c1cc2ccc3cccnc3c2[nH]1,-,.,.,.,.
CC(=O)N(c1ccc2ccccc2c1)C1SC(=O)N(c2cccc(C)c2)C1=O (stereo not given),-,.,.,.,.
